Each structure is given as a SMILES string. The whole screen tested about 69,000 compounds, of which about 8,600 (12%) showed an effect of 50% or more. For the sample, strong results were picked, then their nearest neighbours and some compounds at random.

This assay deals with Plasmodium berghei. The experiment in a line: Screen against P. berghei liver stage (PbLuc), transformed with Luciferase, at 10uM. Type of assay: functional, HepG2. As to conditions: tested at 10 uM.
As to `CS(=O)(=O)N1CCc2sc(C(=O)NCc3ccncc3)cc21`, the INHIBITION turned out to be 41.1%.

Turning to `COCCN1CCOCC2(CCCN(Cc3ccc(C)o3)C2)C1` (stereo not given), the INHIBITION is 20.2%. The value for `COCCN1CCO[C@H]2[C@H](OCc3cccc(C)n3)CC[C@@H]21` was -8.25%.

For the molecule `O=C(c1cccs1)N1CC[C@@H]2CN(C3CCOCC3)CCO[C@@H]2C1`, the INHIBITION is recorded as 45.7%. For `COCCN1CCC2(CCN(Cc3ccc(OC)cc3)CC2)C1=O`, the INHIBITION came out at 38.3%. As to `CN(Cc1ccccc1)C(=O)c1nc(S(C)(=O)=O)n2ccccc12`, the INHIBITION is 52%. The value for `CS(=O)(=O)N1C[C@H]2CC[C@@H](C1)N(Cc1cscn1)C2=O` was 13.5%; that for `CC(NCc1cccc(S(=O)(=O)N(C)C)c1)c1cccnc1` (stereo not given) was 21.9%; that for `CN1CCN(C(=O)c2cccc(CN3CCOCC3)c2)CC1` was 22.3%. Turning to `Cc1nn(C)c2nc(N3CCCCC3c3nccs3)sc12` (stereo not given), the INHIBITION is reported as 28.7%. For the molecule `Cc1ccc(N2CC3(CCN(c4nccs4)C3)C2)nn1`, the INHIBITION stood at 58.5%.

As to `COCCC1COC2(CCN(C(C)=O)CC2)C1` (stereo not given), the INHIBITION is listed as 20.1%.

In the case of `O=C1CCC(=O)N1CCn1nnc(-c2cccc(Cl)c2)n1`, the INHIBITION is listed as -5.57%. The value for `O=C(C[C@@H]1COC[C@H]2CN(Cc3ccc(F)cc3)C[C@@H]12)N1CCCCO1` was -13.4%; that for `CCS(=O)(=O)N1CCC(c2nn(CCN(C)C)c3ncccc23)C1` (stereo not given) was 9.63%. As for `CCc1cc(=O)[nH]c(-c2ccc(NCCC(C)O)nc2)n1` (stereo not given), the figure is 36.9%. As for `Cc1ccc(C(CNCc2c[nH]nc2C)N(C)C)cc1` (stereo not given), the figure is -4.33%. Turning to `CCC(CO)Nc1nc(C(F)F)nc2ccccc12` (stereo not given), the INHIBITION was 8.41%.

`CC(=O)N1CCCC1c1cncc(Oc2ccc(F)cc2)n1` (stereo not given): the INHIBITION was determined as 11.1%.

Regarding `OCC1(CC2CCCCO2)CCN(c2cnc3ccccc3n2)CC1` (stereo not given), the INHIBITION came to 83.9%.

With `CCn1nc(C)c(NC(=O)CN2CCC(c3ccccc3Cl)C2)c1C` (stereo not given), the INHIBITION was 48.2%. With `CC(C)c1ncc(CN2CCC(c3n[nH]cc3C(=O)N(C)C)C2)cn1` (stereo not given), the INHIBITION came out at 10.9%.

Turning to `CC(C)Nc1nc(O)cc(C2CC(=O)N(Cc3ccccc3)C2)n1` (stereo not given), the INHIBITION was 18.3%. In the case of `CN(C)C(=O)COCc1nnc2n1CCN(Cc1ccsc1)C2`, the INHIBITION came to 39.4%. The value for `Cc1ccc(-c2cc(CNC(=O)N3CCC(O)CC3)on2)cc1` was -25.8%. With `Cc1cc(CNC(=O)NC(C)c2ccncc2)no1` (stereo not given), the INHIBITION stood at 11.8%. Regarding `Nc1nc2c(c(NCc3nccs3)n1)CCN(CC1CCCC1)CC2`, the INHIBITION stood at 76.6%.

On to `O=C([C@H]1COC[C@H]2CN(CC3CCC3)C[C@H]21)N1CCOCC1`, for which the INHIBITION stood at 24.6%. The value for `O=C(NC1CC1)[C@@H]1CCO[C@@H]2CCN(C3CCOCC3)C[C@H]21` was -48.2%; that for `Cc1ccccc1N1CCN(C(=O)c2cnc(N(C)C)nc2C)C(C)C1` (stereo not given) was 25.8%. Turning to `CCC(O)CN1CCN(C(=O)c2cccc(CC#N)c2)CC1` (stereo not given), the INHIBITION was found to be -12.2%. As for `CC(=O)N1CC(=O)N(c2cccnc2)CC12CCN(Cc1nccs1)C2` (stereo not given), the figure is -3.52%; as for `CCN(CCOC)C(=O)c1cc(COc2ccc3c(c2)CCCC3)on1`, 25.1%. For the molecule `CC(c1cccc(-c2nccn2CCc2ccccn2)c1)N(C)C` (stereo not given), the INHIBITION stood at 36.5%. The value for `CCOCCCC(=O)NCCC(=O)N1CCN(c2ccccn2)CC1` was -39.5%. The value for `CC(C)CNC(=O)Cn1ccc2ccccc21` was 25.7%.

As for `CCc1nnc2n1CCN(C(=O)c1cc3ccccc3[nH]1)C2`, the INHIBITION was found to be 18.2%. For the molecule `Cc1nc(CNCc2cccc(OC34CCCN(CC3)C4)c2)n[nH]1` (stereo not given), the INHIBITION was 31.15%.

Take `CC(=O)N1CC[C@@H]2O[C@@H](COCC(=O)N3CCCC3)CC[C@@H]21`: the INHIBITION is reported as 52%.

`O=C1CCNc2ncc(-c3ccccc3Cl)cc2CN1C1CC1`: the INHIBITION is 50.2%. The value for `Cc1ccc(-c2cc(C3=NC(=CN4CCN(C)CC4)NO3)[nH]n2)cc1` was 41.8%; that for `CCNC(=O)N1CCC(=Cc2ccccc2)CC1` was 63.3%. The value for `Cc1cnc(CN2CCN(C(C)c3nc(C)no3)CC2)cn1` (stereo not given) was -14.8%; that for `O=C(c1cncs1)N1CCc2[nH]nc(Nc3ccccc3)c2C1` was 20.49%. Regarding `Fc1ccc(Oc2nccnc2C2CCN(C3CCOCC3)CC2)cc1`, the INHIBITION was 38.7%. The value for `COCCn1ccc(NC(=O)Nc2ccc(C(N)=O)c(F)c2)n1` was 11.1%; that for `CN(C)c1cc(C(F)(F)F)nc(N2CCCC2c2ccccn2)n1` (stereo not given) was -84.3%; that for `CCSCCC(C)N(C)C(=O)c1ccc2nncn2c1` (stereo not given) was 34.7%.

For the molecule `CC(=O)c1ccc(C(=O)N2C[C@H]3CC[C@@H](C2)N(CC2CCC2)C3)s1`, the INHIBITION is recorded as -92.2%.

Take `COCCNc1nc(C)nc2c1CCN(CC1CCC(N)CC1)CC2` (stereo not given): the INHIBITION is reported as 26.6%. In the case of `COc1c(Cl)cccc1NCc1csc(C)n1`, the INHIBITION is listed as -1.37%. For the molecule `Cc1ccc(Oc2ncccc2C(=O)O)c(C)c1`, the INHIBITION was -16.2%. Consider `CCN(Cc1ccccc1)c1ncnc2c(C)nn(CC)c12`, for which the INHIBITION was -1.57%. For the molecule `CNC(=O)NCC(=O)Nc1ccccc1N1CCc2ccccc21`, the INHIBITION is listed as 30.5%. The value for `CN(Cc1nc2ccccc2o1)CC1CCCN1c1cccnn1` (stereo not given) was 55%; that for `Cc1nn(C)c(C)c1-c1nc2cc(S(=O)(=O)N3CCCC3)ccc2n1C` was -28%. The value for `O=C(NCc1ccccc1)N1C[C@@H]2C[C@H](C(=O)N3CCCC3)[C@H](C1)O2` was 15.3%; that for `O=C(c1ccccc1-n1cccn1)N1CCC(Nc2cccnn2)CC1` was -92.9%; that for `c1csc(COC[C@H]2CCC[C@]23CN(Cc2ccoc2)CCO3)n1` was 63.7%.

On to `Cc1nc(C2CCN(C(=O)c3ccnn3C)CC2)c2sccn12`, for which the INHIBITION is given as 15.9%. As for `COc1ccc(C(=O)NCC(c2cccn2C)N2CCCC2)c(OC)c1` (stereo not given), the figure is -11.1%; as for `CN(C)c1ccc(-c2cccc(-c3ccn(CCCO)n3)c2)nn1`, -121%; as for `CCCc1noc(C2CCN(S(=O)(=O)c3cccs3)CC2)n1`, 4.97%. As for `CC1=NOC2(CCN(Cc3c[nH]c4ccccc34)CC2)C1`, the INHIBITION is reported as 43.3%. Take `O=C(Cc1ccccc1)C1CCCN(Cc2cncn2C2CCCC2)C1` (stereo not given): the INHIBITION was determined as 69%. As for `Cc1c(CN2CCc3[nH]cnc3C2C2CC2)[nH]c2ccc(F)cc12` (stereo not given), the figure is 65.7%; as for `Cc1cc(C(=O)N2CCOC(c3ccc(Cl)c(Cl)c3)C2)[nH]n1` (stereo not given), 81%; as for `CN(C)C[C@]12COC[C@H]1CN(C(=O)CCc1ccccc1)C2`, 6.66%.

In the case of `Cc1cc2c(=O)n3c(nc2s1)CCN(C(=O)c1ccncc1)CC3`, the INHIBITION came out at 19.9%. The value for `COCCNC(=O)C1(c2ccc(C)c(OC)c2)CCCC1` was 21.5%; that for `Cc1noc(C)c1CS(=O)(=O)Cc1nc(C2CC2)no1` was 21.6%; that for `COC1CCN(C(=O)c2cc(-c3ccc(Cl)cc3)on2)CC1` was -55.6%. As for `COc1cc(OC)cc(N2CCC(NC(=O)c3ccc[nH]3)CC2)c1`, the figure is 50.5%; as for `CSCCNC(=O)C1CCC(=O)N(C2CCCC2)C1` (stereo not given), 17.9%; as for `Cc1cnn(CC2CCCCN2C(=O)c2ccc3[nH]cnc3c2)c1` (stereo not given), 5.7%. As for `Cc1ccc(CN2C[C@@H]3[C@@H](C(=O)NCC4CC4)CCS(=O)(=O)[C@@H]3C2)cc1`, the figure is -21.1%. In the case of `COc1ccccc1C(=O)NCCC(=O)Nc1c(C)nn(C)c1C`, the INHIBITION was 51.8%.

In the case of `CCN(CC)C(CNC(=O)c1ccnc(N(C)C)c1)c1ccsc1` (stereo not given), the INHIBITION is 13.3%. As for `CC(C)Cc1cc(C(=O)NC(C)(C)CN2CCCCCC2)on1`, the INHIBITION was 58.7%. Regarding `CC(C)c1noc(C[S+]([O-])CC(=O)Nc2cc(F)ccc2F)n1` (stereo not given), the INHIBITION is recorded as 56.3%. The value for `CC(=O)NCC1CCN(C(=O)c2c[nH]c3cc(Cl)ccc23)CC1` was 35.3%; that for `COc1cccc(C(C(=O)O)N2CCC(Cn3cccn3)CC2)c1OC` (stereo not given) was 19.8%; that for `CC(C)NC(=O)N1C[C@@H](F)[C@@H](OCc2nc3ccccc3o2)C1` was 58.5%. Turning to `COCCNC(=O)C1CCCN(c2ccc3nncn3n2)C1` (stereo not given), the INHIBITION turned out to be -21.9%. For the molecule `Nc1nccc(C2CCCN2CCc2ccccc2)n1` (stereo not given), the INHIBITION was determined as 37.8%. The value for `Cc1ccc(CN2CC[C@@H]3[C@H]2CCC(=O)N3Cc2ccncc2)s1` was 68.4%; that for `COCC1(C(=O)N[C@H]2CN(c3ccnc(C)c3)C[C@@H]2C2CC2)CCC1` was 51.3%. Regarding `CCc1csc(C2CCCN(C(=O)c3cc(Cl)c[nH]3)C2)n1` (stereo not given), the INHIBITION was determined as 11.9%. The value for `CN(C)c1nc(N)nc(CN2CCCC2c2ccsc2)n1` (stereo not given) was 25.5%; that for `Cc1cccc(CN2CCO[C@H]3[C@@H](OCc4ccncc4)CC[C@@H]32)n1` was 85.6%; that for `COc1ccc(CNCC2CNc3cc(C)nn3C2)cn1` (stereo not given) was -6.185%.

`COCCCNC(=O)N1CCN(C(=O)c2nsc3ccc(C)cc23)CC1`: the INHIBITION is listed as 15.1%.

As to `Cc1cnn(CC2CN(Cc3nc(-c4ccsc4)no3)CCO2)c1` (stereo not given), the INHIBITION amounted to 49.75%. The value for `Cc1nc(-c2ccccc2C)n(CC(=O)NC2CCCC2)n1` was 7.27%; that for `CC(C)(C)c1ncc(C(=O)NCCNC(=O)Cc2ccccc2)s1` was 45.7%.

As for `COc1cccc(CNCc2ccc(F)cc2Cl)c1O`, the INHIBITION turned out to be -38%. As for `Cc1cc(C)n(CC(=O)N2CCCCC2CCN2CCCC2=O)c(=O)n1` (stereo not given), the figure is 44.2%; as for `Cc1cc(C(=O)N(C)C(C)CC(C)C)on1` (stereo not given), 20.9%; as for `COc1ccc(CNCc2c(C(C)C)nn(C)c2OC)cn1`, 27.8%. As for `COCC1CC2(CCN(C(=O)c3ccc(C)nc3)CC2)CO1` (stereo not given), the INHIBITION is given as -26.1%. The value for `Cc1cc(NC(=O)N2CCN(C)CC2C)n(CCC#N)n1` (stereo not given) was 53.4%; that for `CC(C)Oc1ccc(CN2CCCC(N3CCCC3)C2)cc1CO` (stereo not given) was 20%; that for `CCN(CC(=O)Nc1cc(Cl)ccc1C)C(=O)c1ccc(=O)[nH]n1` was 23.2%. The value for `CN(C)C(=O)COC1COC2(CCN(CC3CC3)CC2)C1` (stereo not given) was 37.6%. For `CCC1=NN2C(=N)C(=Cc3cccn3-c3cccc(Cl)c3)C(=O)N=C2S1`, the INHIBITION turned out to be 73.7%.

These data come from ChEMBL document CHEMBL4513216, “Probing the Open Global Health Chemical Diversity Library for Multistage-Active Starting Points for Next-Generation Antimalarials” (ACS Infect Dis, 2020).
